# In publication PMC11062922 (Nature Chemical Biology, 2023):
# Like-named read-outs stand apart in the source and are kept apart here.
# Assays:
# [1] = tested on: PHKG2; conditions: read-out: apparent Kd, n = 1
# [2] = tested on: PKN1; conditions: read-out: apparent Kd, n = 1
substance,measurement,setting,value
Lestaurtinib,potency estimated from few doses,"[1]; compound concentrations:100 nM and 1000 nM (sheet 'Lestaurtinib' of Supplementary Table 1),run:Lestaurtinib_02496_R2,Plate:MR013",362 nM
same,potency estimated from few doses,"[1]; compound concentrations:100 nM and 1000 nM (sheet 'Lestaurtinib' of Supplementary Table 1),run:Lestaurtinib_02496_R3,Plate:MR013",182 nM
same,potency estimated from few doses,"[1]; compound concentrations:100 nM and 1000 nM (sheet 'Lestaurtinib' of Supplementary Table 1),run:Lestaurtinib_02566_R1,Plate:MR014",309 nM
same,potency estimated from few doses,"[1]; compound concentrations:100 nM and 1000 nM (sheet 'Lestaurtinib' of Supplementary Table 1),run:Lestaurtinib_02566_R2,Plate:MR014",151 nM
same,potency estimated from few doses,"[1]; compound concentrations:100 nM and 1000 nM (sheet 'Lestaurtinib' of Supplementary Table 1),run:Lestaurtinib_02566_R3,Plate:MR014",182 nM
same,potency estimated from few doses,"[1]; compound concentrations:100 nM and 1000 nM (sheet 'Lestaurtinib' of Supplementary Table 1),run:Lestaurtinib_02572_R1,Plate:MR015",92 nM
same,potency estimated from few doses,"[1]; compound concentrations:100 nM and 1000 nM (sheet 'Lestaurtinib' of Supplementary Table 1),run:Lestaurtinib_02572_R2,Plate:MR015",444 nM
same,potency estimated from few doses,"[1]; compound concentrations:100 nM and 1000 nM (sheet 'Lestaurtinib' of Supplementary Table 1),run:Lestaurtinib_02584_R1,Plate:MR017",215 nM
same,potency estimated from few doses,"[1]; compound concentrations:100 nM and 1000 nM (sheet 'Lestaurtinib' of Supplementary Table 1),run:Lestaurtinib_02584_R2,Plate:MR017",239 nM
same,potency estimated from few doses,"[1]; compound concentrations:100 nM and 1000 nM (sheet 'Lestaurtinib' of Supplementary Table 1),run:Lestaurtinib_02606_R1,Plate:MR019",197 nM
same,potency estimated from few doses,"[1]; compound concentrations:100 nM and 1000 nM (sheet 'Lestaurtinib' of Supplementary Table 1),run:Lestaurtinib_02606_R2,Plate:MR019",175 nM
same,potency estimated from few doses,"[1]; compound concentrations:100 nM and 1000 nM (sheet 'Lestaurtinib' of Supplementary Table 1),run:Lestaurtinib_02606_R3,Plate:MR019",636 nM
same,potency estimated from few doses,"[1]; compound concentrations:100 nM and 1000 nM (sheet 'Lestaurtinib' of Supplementary Table 1),run:Lestaurtinib_02624_R1,Plate:MR020",390 nM
same,potency estimated from few doses,"[1]; compound concentrations:100 nM and 1000 nM (sheet 'Lestaurtinib' of Supplementary Table 1),run:Lestaurtinib_02624_R3,Plate:MR020",244 nM
same,potency estimated from few doses,"[1]; compound concentrations:100 nM and 1000 nM (sheet 'Lestaurtinib' of Supplementary Table 1),run:Lestaurtinib_02724_R1,Plate:MR021",270 nM
same,potency estimated from few doses,"[1]; compound concentrations:100 nM and 1000 nM (sheet 'Lestaurtinib' of Supplementary Table 1),run:Lestaurtinib_02724_R2,Plate:MR021",239 nM
same,potency estimated from few doses,"[1]; compound concentrations:100 nM and 1000 nM (sheet 'Lestaurtinib' of Supplementary Table 1),run:Lestaurtinib_02724_R3,Plate:MR021",180 nM
same,potency estimated from few doses,"[1]; compound concentrations:100 nM and 1000 nM (sheet 'Lestaurtinib' of Supplementary Table 1),run:Lestaurtinib_02741_R1,Plate:MR023",372 nM
same,potency estimated from few doses,"[1]; compound concentrations:100 nM and 1000 nM (sheet 'Lestaurtinib' of Supplementary Table 1),run:Lestaurtinib_02741_R2,Plate:MR023",355 nM
same,potency estimated from few doses,"[1]; compound concentrations:100 nM and 1000 nM (sheet 'Lestaurtinib' of Supplementary Table 1),run:Lestaurtinib_02741_R3,Plate:MR023",301 nM
same,potency estimated from few doses,"[1]; compound concentrations:100 nM and 1000 nM (sheet 'Lestaurtinib' of Supplementary Table 1),run:Lestaurtinib_02748_R1,Plate:MR024",208 nM
same,potency estimated from few doses,"[1]; compound concentrations:100 nM and 1000 nM (sheet 'Lestaurtinib' of Supplementary Table 1),run:Lestaurtinib_02748_R3,Plate:MR024",211 nM
same,potency estimated from few doses,"[1]; compound concentrations:100 nM and 1000 nM (sheet 'Lestaurtinib' of Supplementary Table 1),run:Lestaurtinib_02765_R1,Plate:MR026",637 nM
same,potency estimated from few doses,"[1]; compound concentrations:100 nM and 1000 nM (sheet 'Lestaurtinib' of Supplementary Table 1),run:Lestaurtinib_02765_R2,Plate:MR026",849 nM
same,potency estimated from few doses,"[1]; compound concentrations:100 nM and 1000 nM (sheet 'Lestaurtinib' of Supplementary Table 1),run:Lestaurtinib_02765_R3,Plate:MR026",487 nM
same,potency estimated from few doses,"[1]; compound concentrations:100 nM and 1000 nM (sheet 'Lestaurtinib' of Supplementary Table 1),run:Lestaurtinib_02766_R1,Plate:MR027",440 nM
same,potency estimated from few doses,"[1]; compound concentrations:100 nM and 1000 nM (sheet 'Lestaurtinib' of Supplementary Table 1),run:Lestaurtinib_02766_R2,Plate:MR027",170 nM
same,potency estimated from few doses,"[1]; compound concentrations:100 nM and 1000 nM (sheet 'Lestaurtinib' of Supplementary Table 1),run:Lestaurtinib_02768_R1,Plate:MR028",124 nM
same,potency estimated from few doses,"[1]; compound concentrations:100 nM and 1000 nM (sheet 'Lestaurtinib' of Supplementary Table 1),run:Lestaurtinib_02795_R1,Plate:MR022",217 nM
same,potency estimated from few doses,"[1]; compound concentrations:100 nM and 1000 nM (sheet 'Lestaurtinib' of Supplementary Table 1),run:Lestaurtinib_02795_R3,Plate:MR022",347 nM
same,potency estimated from few doses,"[1]; compound concentrations:100 nM and 1000 nM (sheet 'Lestaurtinib' of Supplementary Table 1),run:Lestaurtinib_02802_R2,Plate:MR029",197 nM
same,potency estimated from few doses,"[1]; compound concentrations:100 nM and 1000 nM (sheet 'Lestaurtinib' of Supplementary Table 1),run:Lestaurtinib_02896_R3,Plate:MR030",250 nM
same,potency estimated from few doses,"[1]; compound concentrations:100 nM and 1000 nM (sheet 'Lestaurtinib' of Supplementary Table 1),run:Lestaurtinib_03172_R1,Plate:MR031",153 nM
same,potency estimated from few doses,"[1]; compound concentrations:100 nM and 1000 nM (sheet 'Lestaurtinib' of Supplementary Table 1),run:Lestaurtinib_03172_R3,Plate:MR031",213 nM
same,potency estimated from few doses,"[1]; compound concentrations:100 nM and 1000 nM (sheet 'Lestaurtinib' of Supplementary Table 1),run:Lestaurtinib_03252_R1,Plate:MR032",635 nM
same,potency estimated from few doses,"[1]; compound concentrations:100 nM and 1000 nM (sheet 'Lestaurtinib' of Supplementary Table 1),run:Lestaurtinib_03252_R2,Plate:MR032",91.1 nM
same,potency estimated from few doses,"[1]; compound concentrations:100 nM and 1000 nM (sheet 'Lestaurtinib' of Supplementary Table 1),run:Lestaurtinib_03260_R1,Plate:MR033",321 nM
same,potency estimated from few doses,"[1]; compound concentrations:100 nM and 1000 nM (sheet 'Lestaurtinib' of Supplementary Table 1),run:Lestaurtinib_03260_R2,Plate:MR033",323 nM
same,potency estimated from few doses,"[1]; compound concentrations:100 nM and 1000 nM (sheet 'Lestaurtinib' of Supplementary Table 1),run:Lestaurtinib_03260_R3,Plate:MR033",212 nM
same,potency estimated from few doses,"[2]; compound concentrations:100 nM and 1000 nM (sheet 'Lestaurtinib' of Supplementary Table 1),run:Lestaurtinib_02339_R1,Plate:MR001",424 nM
same,potency estimated from few doses,"[2]; compound concentrations:100 nM and 1000 nM (sheet 'Lestaurtinib' of Supplementary Table 1),run:Lestaurtinib_02339_R2,Plate:MR001",316 nM
same,potency estimated from few doses,"[2]; compound concentrations:100 nM and 1000 nM (sheet 'Lestaurtinib' of Supplementary Table 1),run:Lestaurtinib_02364_R1,Plate:MR002",497 nM
